In the library only some 11% were active in any assay of this set; here they are far more common.
NS1 function inh = blocks influenza NS1 protein function; Potency, µM (titrated, usually from 46.1 µM), inactives show top-dose activity, positive = more growth; hit rate 0.4% among 270,000; AID 2326; calls by dose curve; note: actives are rising curves; nearly all actives have a fitted effect of over 50% in size
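In this qHTS, NS1 from influenza A is expressed in budding yeast, where it slows growth. Cells are switched from glucose to 2% galactose medium (pH 6.0, -URA), treated with compound, and growth recovery is read at OD600.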
Pf growth 96h = inhibits malaria parasite growth, 96 h | P. falciparum luciferase reporter growth, 96 h | Potency, µM (highest dose often 28.7 µM), without a hit: at the top dose activity change, negative = inhibition, actives largely listed as inhibitors | hit rate 6.9% among 320,000 | AID 504834; note: % is set by controls: 0 for no effect and ±100 for the full control effect
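P. falciparum expressing integrated firefly luciferase grown in erythrocytes (2% hematocrit, 0.05% parasitemia final) with compounds for 96 hours at 37 C, 5% CO2. Growth inhibition read as loss of luminescence after adding luciferase detection reagent.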
AMA1 RON2 block = AMA1-RON2 (P. falciparum) interaction inhibition. AlphaScreen AMA1-biotinylated RON2 peptide binding. Potency, µM (titrated, usually from 58.2 µM), without a hit: top-dose activity change, negative = inhibition, most hits filed as inhibitors. hit rate 0.2% among 360,000. AID 720542;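 note: 0% = vehicle wells and -100% = peptide control; nearly all actives have a fitted effect of over 45% in size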
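AMA1 (3D7) with his tag at 25 nM final met compounds first, then biotinylated RON2 peptide at 25 nM; detection used donor plus acceptor beads, 10 µg/mL apiece, read by AlphaScreen after 30 min at room temperature.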
Sm TGR inh = blocks Schistosoma mansoni thioredoxin glutathione reductase. purified TGR, DTNB reduction, TNB absorbance 405 nm. Q962Y6. hit rate 3% among 360,000. Potency, µM (highest dose often 114 µM), for inactives: at the top dose activity change, negative = inhibition, hits mostly inhibitors. AID 485364; note: % is set by controls: 0 for no effect and ±100 for the full control effect; nearly all actives have a fitted effect of over 60% in size
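TGR 20 nM + NADPH 100 uM (dispensed conc.), cpd preinc 15 min RT; start with NADPH (500 uM addition) then DTNB (15 mM addition). Kinetic TNB absorbance, 405 nm filter. Four-parameter Hill fit across titration.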
Pf growth 48h = P. falciparum growth inhibition at 48 hours (one generation) | P. falciparum luciferase growth in erythrocytes, 48 h | Potency, µM (series often up to 28.7 µM), for the others: top-dose activity change, negative = inhibition, hits mostly inhibitors | hit rate 5.9% among 310,000; note: % is set by controls: 0 for no effect and ±100 for the full control effect
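Read-out is firefly luciferase luminescence from an integrated reporter in P. falciparum, so falling signal marks reduced parasite growth. Infected erythrocytes were at 2% hematocrit and 0.1% parasitemia (final) in Albumax-supplemented RPMI 1640.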
Starred values were filed as active, the others as inactive; ? = inconclusive; nt = not tested or not shown; [ ] = dose if it differs, or a comment. Unless noted, calls come from the whole dose curve; as a rule, active = well fitted curve in the direction sought with a large enough effect; inconclusive = small, poorly fitted or top-dose-only effect, or another doubt; inactive = no such curve, though single readings can be large; an effect the other way counts as inactive or inconclusive. Potency is the fitted concentration of half-maximal effect.

SMILES	NS1 function inh	Pf growth 96h	AMA1 RON2 block	Sm TGR inh	Pf growth 48h
O=C(O)c1cccc(-c2nc(-c3ccccc3C(F)(F)F)no2)c1	nt	?	nt	nt	4.1µM*
CCN(CC(=O)NCCC1=CCCCC1)S(=O)(=O)c1ccccc1	-9%	-9%	-11%	-3%	-10%
CCSc1nnc(-c2cccnc2)n1Cc1ccco1	12%	?	-5%	35µM*	-6%
COCCN1C=C2C(=O)C(C)(OC(=O)C3CCCC3)C(=O)C(c3ccccc3)=C2C=C1CCCC(=O)OC (stereo not given)	0%	?	-1%	14µM*	36%
O=C(OCN1C(=O)c2ccccc2C1=O)c1cccnc1SC(F)F	1%	5%	-3%	-2%	3%
Cc1cccc(C)c1NC(=O)CCCN1CC(C)OC(C)C1 (stereo not given)	4%	-1%	-2%	3%	nt
Cc1cc(C)cc(C(=O)N2CC(C)SC2=Nc2cccc(S(=O)(=O)N(C)C)c2)c1 (stereo not given)	6%	?	-26%	1%	13µM*
c1ccc(CN2CCC(Nc3nc(-c4ccccc4)nc4ccccc34)CC2)cc1	-125%	nt	3%	1%	8.3µM*
COc1ccc(CN2CCCC(CNC(=O)c3ccc(F)cc3)C2)c(C)c1C (stereo not given)	-2%	10µM*	3%	-6%[57.1 µM]	-17%
Cc1ccc(CSc2ncc(Cl)c(C(=O)Oc3ccc(F)cc3)n2)cc1	nt	nt	nt	11%	nt
CC1=C(C(=O)OCc2ccccc2)C(c2cccc([N+](=O)[O-])c2)NC(=O)N1CCCCCC(=O)O (stereo not given)	-1%	10µM*	7%	-7%	?
COCCN(C(=O)COC(=O)c1ccc(-c2ccccc2)cc1)c1c(N)n(Cc2ccccc2)c(=O)[nH]c1=O	nt	nt	2%[11.6 µM]	nt	nt
COc1ccc(CCNC(=O)c2coc3ccccc3c2=O)cc1	-9%	?	7%	-19%	1%
CC(C)C(CCNC(=O)CN1C(=O)c2ccccc2C1=O)c1ccco1 (stereo not given)	1%	?	-5%	0%	-2%
COc1ccc(C2CC(c3cccs3)=NN2C(=O)CCC(=O)O)cc1 (stereo not given)	15%	?	9%	-35%	21%
CC(C)c1ccc(C(=O)Nc2cccnc2)cc1	-44%	10µM*	-3%	5%	317%
CC(C)N(C(=O)CSc1nc(Cc2ccccc2)nc2ccccc12)C(C)C	9%	-2%	4%	3%	10µM*
C[N+]1(CC(=O)OCCCc2ccccc2)CCOCC1	1%	-41%	13%	9%	15%
Cc1ccccc1NC(=O)CN1C(=S)NC(C)(C)CC1C (stereo not given)	21%	?	-25%	3%	10%
Cc1c(Cl)cccc1NC(=O)COC(=O)c1c2c(nc3ccccc13)CCN(Cc1ccccc1)C2	?	2.9µM*	-8%	17%	13µM*
COc1ccc(CCNC(=O)c2cn(C)c3ccc(S(=O)(=O)N4CCOCC4)cc3c2=O)cc1OC	14%	11%	0%	1%	13µM*
O=C(CCNS(=O)(=O)c1ccccc1F)N1CCN(C(c2ccccc2)c2ccccc2)CC1	nt	?	7%	-31%	13µM*
CC1CCC(NC(=O)N(CCCl)N=O)CC1 (stereo not given)	nt	6.7µM*	7%	nt	5.4µM*
CCCCOC(=O)c1ccc(NC(=O)c2c(OC)cccc2OC)cc1	0%	10%	8%	14%	-12%
COc1ccc(CNC(=O)c2c([S-])n(-c3ccc(C)cc3)c3cccc[n+]23)cc1	nt	10µM*	-20%	1%	?
SMILES	NS1 function inh	Pf growth 96h	AMA1 RON2 block	Sm TGR inh	Pf growth 48h
COc1ccc(S(=O)(=O)N2CCOCC2)cc1NC(=O)CN1CCCCCC1	nt	40%	9%	?	-4%
CCc1cc2cccc(C)c2nc1SCC(=O)N1CCN(C(=O)c2ccco2)CC1	-60%	16%	-3%	3%	-4%
CCOC(=O)c1[nH]c(C)c(C(=O)NC2CCCCC2)c1C	-7%	9.3µM*	-5%	4%	nt
O=S(=O)(Nc1cccc(C(F)(F)F)c1)c1cnc[nH]1	1%	10µM*	1%	6%	12%
CN1CCN(c2ccc(Cl)cc2NC(=O)c2cccc(S(=O)(=O)N(C)C)c2)CC1	4%	nt	-2%	4%	?
CCc1noc(C)c1C(=O)N1CCN(S(=O)(=O)c2cccs2)CC1	nt	14%	30%	1%	-3%
COc1ccc(CNC(=O)N2CCN(c3ccccc3OC)CC2)cc1	-10%	11%	-13%	2%	26%

Source: PubChem BioAssay
